Screening results: PubChem, several laboratories
zVAD death inh: inhibitors of zVAD-triggered necroptosis, primary screen, L929 cells | L929 zVAD necroptosis rescue, ATP luminescence, 24 h; with zVAD 60 µM | viability rescue, % at 10 µM | hit rate 0.38% among 220,000;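 active means activation, scaled between plate controls, above about 75%, limit read from the data; inactive means activation under that limit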
TNF necrop inh: inhibitors of TNF-alpha triggered necroptosis, primary screen, cell-based, Jurkat FADD-/-, single concentration. AID 463075, 2010. Jurkat FADD-/- TNF necroptosis rescue, ATP luminescence, 24 h; 0 = TNF only, 100 = no-TNF cells. activation (protection from cell death), % at 10 µM. hit rate 0.068% among 220,000;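 active means activation, meaning protection from cell death, of at least 50% relative to plate controls; inactive means activation below 50%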;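 further: necroptosis triggered by 40 ng/mL TNF-alpha added together with compound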
HIF act: HIF pathway transcriptional activators, primary screen, cell-based, U2OS HRE-luciferase, luminescence; U2OS HRE-luciferase reporter; normalized: DMSO 0%, desferrioxamine 100%; activation, % at 7.5 µM (by protocol); hit rate 0.32% among 300,000; AID 1910, 2009;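 active means mean activation of at least 10% of the iron chelator positive control signal, with at least half of replicates also reaching 10%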
Calb FLC: C. albicans growth inhibition with fluconazole, primary screen, CaCi-2 strain, Alamar Blue fluorescence; C. albicans CaCi-2 (fluconazole-resistant clinical isolate) + fluconazole, 48 h; growth inhibition, % (concentration not given with the values); hit rate 0.57% among 300,000; AID 1979, 2009;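 active means growth inhibition above about 58% in most replicates, limit read from the data, passing the limit was not always enough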;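 further: all wells also contain fluconazole at 8 µg/ml as a sub-toxic cotreatment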
Numbers stand for hits; – = inactive; · = no result given. The list is not random: actives were taken first. Their share in the collection is about 1.1%.

SMILES	zVAD death inh	TNF necrop inh	HIF act	Calb FLC
Cc1ccccc1OCCC(=O)OCC(=O)Nc1ccc2[nH]c(=O)[nH]c2c1	·	·	–	–
Cc1ccc(/C=C(\C#N)c2nn(-c3ccccc3)c(N)c2C#N)cc1	–	–	9.8	–
O=C(c1ccco1)N(c1ccccn1)c1ccccn1	–	–	–	–
Cc1ccnc(NC(=O)CCCc2ccccc2)c1	–	–	–	–
Cc1nc(N2CCN(c3ccccn3)CC2)c2c(C)c(C(=O)Nc3ccc(Br)cc3C)sc2n1	·	·	–	–
CC(=O)N1CCN(c2ccc(NC(=O)c3ccc(Cl)cc3)cc2)CC1	·	·	–	–
CC1=C(C(=O)Nc2ccccc2C(=O)N2CCC(C)CC2)SCCO1	·	·	–	–
Cc1onc(-c2ccccc2)c1C(=O)Nc1ccc(S(=O)(=O)N2CCCCC2)cc1	–	–	·	–
O=C(CCC(=O)N/N=C/c1cc(Cl)cc(Cl)c1O)NCc1ccccc1	–	–	–	–
COCc1ccc(O)c2ncccc12	–	–	–	–
COc1ccc(N2Cc3ccc(C(=O)N/N=C\c4ccc(O)cc4O)cc3C2)cc1	·	·	–	92.5
Cc1noc(/C=C/c2ccccn2)c1[N+](=O)[O-]	·	·	–	85
CC[n+]1c(/C=C/C=C/N(C(C)=O)c2ccccc2)sc2ccccc21	–	–	–	89
COc1ccc(/C=N/NC(=O)c2ccc(-c3ccccc3)cc2)cc1O	–	–	–	83
Cc1nc(SCC(=O)NC(=O)NCCC(C)C)c2c(-c3cccs3)csc2n1	–	–	–	–
FC(F)(F)c1cnc(N2CCCN(C(=S)Nc3ccccc3)CC2)c(Cl)c1	–	–	–	–
O=C(O)c1ccccc1-c1nc2cc(Cl)ccc2c(=O)n1O	–	–	–	–
COc1cc(/C=N/Nc2ccc(F)cc2F)cc(OC)c1OC	–	–	–	125.9
CN1CCN(C(c2ccc(C(F)(F)F)cc2)c2cc(Cl)c3cccnc3c2O)CC1 (centres undefined)	·	·	–	99.6
CNC(=O)c1nnsc1S(=O)c1ccc(Cl)cc1 (centres undefined)	–	–	–	105
N#Cc1c(NC(=O)c2nc3ncccn3n2)sc2c1CCCCC2	–	–	·	95
CC(CCc1ccccc1)OS(N)(=O)=O (centres undefined)	·	·	–	–
O=C1[C@@H]2[C@H](Cc3ccc(O)cc3)N[C@]3(C(=O)Nc4ccccc43)[C@@H]2C(=O)N1c1ccc(F)cc1	–	–	–	–
CCOC(=O)c1c[nH]c2ccc3ccccc3c2c1=O	·	·	–	–
COc1ccc(NC(=O)Nc2nccs2)cc1	–	–	–	–
SMILES	zVAD death inh	TNF necrop inh	HIF act	Calb FLC
CCOC(=O)c1c(S(=O)(=O)N2CCC(C)CC2)c(C)n(C)c1C	·	·	44.0	–
COC(=O)[C@H](CCSC)NC(=O)c1cccnc1SC	–	–	633	–
Oc1ccccc1C(Nc1nccs1)c1ccc2cccnc2c1O (centres undefined)	–	–	21.3	94.5
O=C(CSCc1ccc([N+](=O)[O-])cc1)NC1CC2CCC1C2 (centres undefined)	–	63.1	–	–
Cc1ccc(S(=O)(=O)c2c(C)nn(C(C)(C)C)c2OC(=O)c2ccco2)cc1	–	–	–	–
COc1cc(/C=C2\C(=O)NN(c3ccc(C)cc3)C2=O)cc([N+](=O)[O-])c1O	–	–	–	–
CCn1c(/C=C/N(C(C)=O)c2ccccc2)[n+](CC)c2ccc(Cl)cc21	–	–	–	–
Cc1cc(=O)n2nc(N3CCCC3C(=O)Nc3cccc(Cl)c3C)sc2n1 (centres undefined)	·	·	–	–
COCC(=O)N1CCC(Oc2ccc(C(=O)N3C[C@@H]4CCC[C@H]3C4)cc2)CC1	·	·	–	–
CCOc1ccc(-c2csc(NNC3=NCCCCC3)n2)cc1	–	–	–	–
O=C(CCS(=O)(=O)c1ccccc1)Nc1ncc([N+](=O)[O-])s1	·	·	–	99.1
CCCNC(=O)c1ccc2c(=O)c(O)c(-c3ccc(Cl)c([N+](=O)[O-])c3)[nH]c2c1	–	–	–	114
COc1cccc(N=Nc2ccc3cccnc3c2O)c1	·	·	–	86.3
Cc1onc(C(=O)Nc2sc3c(c2C#N)CCCC3)c1[N+](=O)[O-]	–	–	–	82
COc1ccc(NC(=S)NCc2cccnc2)cc1OC	–	–	–	–
O=C(/C=C/C=C/c1ccccc1)c1ccco1	–	–	–	–
COc1cccc(/C=N/Nc2cc(N3CCOCC3)ncn2)c1O	·	·	–	98
Cc1cc(C)c(-c2cc(NC(=O)COC(=O)c3ccc(NC(=O)CC#N)cc3)n(-c3ccccc3)n2)cc1C	·	·	–	–
COc1cccc(/C=N/NC(=O)CSc2nnc(C)n2-c2ccccc2)c1O	–	–	–	–
Cc1ccccc1NC(=O)CN(C)S(=O)(=O)c1ccc(-c2ccc(=O)[nH]n2)s1	·	·	519	–
CCC(C)c1ccc(N(CC(=O)NC(C)(C)C)C(=O)CNC(=O)c2cccs2)cc1 (centres undefined)	·	·	–	–
c1ccc(COc2ccccc2CNC23CC4CC(CC(C4)C2)C3)cc1	–	–	–	94.9
COc1ccc(/C=N/NC(=O)c2ccccc2O)cc1CSc1ccccn1	–	–	197	–
CC(CC(=O)O)CC(=O)Nc1cc(C(F)(F)F)cc(C(F)(F)F)c1 (centres undefined)	–	–	–	–
CCOC(=O)Cc1csc(NC(=O)CSc2nnc(-c3ccncc3)o2)n1	–	–	–	106
SMILES	zVAD death inh	TNF necrop inh	HIF act	Calb FLC
N#Cc1ccc(-c2nc3cc(Cl)ccc3c(=O)n2O)cc1	·	·	–	100.9
COc1ccc(C(=O)NCCc2nc3cc([N+](=O)[O-])ccc3n2C)cc1	–	–	25.9	–
N#Cc1ccc(-c2csc(NNC(=O)c3ccc(Br)cc3)n2)cc1	–	–	9.7	–
COC(=O)c1cc(C)sc1NC(=O)c1cccnc1	–	–	–	110
CCc1nnc(NC(=O)CSc2nccn2-c2ccccc2)s1	·	–	–	–
CC(=O)c1cccc(NC(=S)NC(=O)Cc2ccccc2)c1	–	–	–	–
O=C1c2ccccc2C(=O)c2c1cccc2N1CCCC1	–	–	–	80
N/C(=C\C(=O)c1cc(Cl)ccc1O)C(Cl)(Cl)Cl	–	–	–	–
CN(C)CCN=Cc1c(O)n(Cc2ccccc2)c(=O)c2ccccc12	–	–	–	–
COC(=O)CNC(=O)C1CC(=O)N(CCc2ccc(F)cc2)C1 (centres undefined)	·	·	–	–
COC(C(=O)Nc1ccc(Br)cc1F)c1ccccc1 (centres undefined)	–	90.6	–	–
COc1cccc(C(=O)Nc2ccc(N3CCN(C(=O)c4cccs4)CC3)cc2)c1	·	·	–	–
